{"source": "paper PMC9838217", "about": "“Structure of SALL4 zinc finger domain reveals link between AT-rich DNA binding and Okihiro syndrome”", "note": "Residue numbers refer to the chain shown, from its start."}
{"biological_target": "T1, SALL4 ZFC4 R900W (HT-SELEX) (Mus musculus, UniProt Q8BX22 870-940, R900W)", "T1 sequence": "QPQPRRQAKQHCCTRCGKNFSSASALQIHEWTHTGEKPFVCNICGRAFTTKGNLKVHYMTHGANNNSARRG", "assay": "HT-SELEX; high values mean tight binding", "conditions": "protein: recombinant; vector His6-GST; dsDNA, one strand shown", "procedure,_shortened": "(§1)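 DNA from a random library (1.5 µg in the first cycle, 200 ng afterwards) was incubated with purified recombinant mouse SALL4 zinc finger cluster 4, residues 870–940 (1 µg), for 10 min at room temperature in 100 µl buffer: 10 mM Tris–HCl pH 7.5, 50 mM NaCl, poly(dI-dC), DTT. Bound complexes were pulled down on Ni2+ beads, washed and PCR-amplified, and the selection was repeated for up to 6 cycles in triplicate. MiSeq reads were scanned for 6-mers, and binding signal is each canonical k-mer's read fraction as fold change over the initial random library.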", "units": {"binding signal": "fold-change vs cycle 0"}}
{"sequence": "ATGGCC", "binding signal": "0.263 ± 0.0192"}
{"sequence": "GCTGCC", "binding signal": "0.109 ± 0.0113"}
{"sequence": "GCGTCA", "binding signal": "0.266 ± 0.00412"}
{"sequence": "GAGGCC", "binding signal": "0.158 ± 0.00288"}
{"sequence": "CGGCCG", "binding signal": "0.0289 ± 0.00511"}
{"sequence": "GCCGGC", "binding signal": "0.0318 ± 0.0022"}
{"sequence": "GCATGC", "binding signal": "0.3 ± 0.0114"}
{"sequence": "GCACCA", "binding signal": "0.324 ± 0.0178"}
{"sequence": "AGCGTG", "binding signal": "0.35 ± 0.0043"}
{"sequence": "GATGCC", "binding signal": "0.3346 ± 0.00318"}
{"sequence": "CGTGGC", "binding signal": "0.125 ± 0.0124"}
{"sequence": "CGTGCC", "binding signal": "0.121 ± 0.0106"}
{"sequence": "CCCTGC", "binding signal": "0.219 ± 0.0265"}
{"sequence": "AGCGCT", "binding signal": "0.189 ± 0.0213"}
{"sequence": "ATGCGG", "binding signal": "0.275 ± 0.0176"}
{"sequence": "CGACGC", "binding signal": "0.0904 ± 0.00963"}
{"sequence": "TCGGCA", "binding signal": "0.208 ± 0.0109"}
{"sequence": "CGAGCG", "binding signal": "0.115 ± 0.0072"}
{"sequence": "CCCACG", "binding signal": "0.214 ± 0.0117"}
{"sequence": "CGGCCA", "binding signal": "0.0795 ± 0.00952"}
{"sequence": "ACGCGA", "binding signal": "0.245 ± 0.0174"}
{"sequence": "CTGCGC", "binding signal": "0.08 ± 0.0196"}
{"sequence": "CCACGC", "binding signal": "0.141 ± 0.0119"}
{"sequence": "ACGCAG", "binding signal": "0.305 ± 0.0196"}
{"sequence": "ACGGCT", "binding signal": "0.272 ± 0.0156"}
{"sequence": "CGCTTC", "binding signal": "0.316 ± 0.00396"}
{"sequence": "CGGGGA", "binding signal": "0.231 ± 0.0209"}
{"sequence": "CAGGCA", "binding signal": "0.348 ± 0.0149"}
{"sequence": "CGCAGC", "binding signal": "0.0883 ± 0.014"}
{"sequence": "ACTCGC", "binding signal": "0.3364 ± 0.000841"}
{"sequence": "CGAGCA", "binding signal": "0.299 ± 0.00719"}
{"sequence": "ATTCTC", "binding signal": "1.55 ± 0.0853"}
{"sequence": "CAGGGG", "binding signal": "0.308 ± 0.0124"}
{"sequence": "AGCACG", "binding signal": "0.337 ± 0.0173"}
{"sequence": "ATGCCC", "binding signal": "0.331 ± 0.00967"}
{"sequence": "GACGAC", "binding signal": "0.342 ± 0.0283"}
{"sequence": "CATCGC", "binding signal": "0.317 ± 0.0166"}
{"sequence": "CGCGAA", "binding signal": "0.201 ± 0.0239"}
{"sequence": "ATACGA", "binding signal": "1.27 ± 0.0333"}
{"sequence": "GGTCGA", "binding signal": "0.33 ± 0.0136"}
{"biological_target": "T2, SALL4 ZFC4 G921D (HT-SELEX) (Mus musculus, UniProt Q8BX22 870-940, G921D)", "T2 sequence": "T1 sequence with W31R, G52D", "assay": "HT-SELEX; high values mean tight binding", "conditions": "protein: recombinant; vector His6-GST; dsDNA, one strand shown", "procedure,_shortened": "as §1", "units": {"binding signal": "fold-change vs cycle 0"}}
{"sequence": "ATGGCC", "binding signal": "0.413 ± 0.0521"}
{"sequence": "GCTGCC", "binding signal": "0.217 ± 0.0947"}
{"sequence": "GCGTCA", "binding signal": "0.39 ± 0.0541"}
{"sequence": "GAGGCC", "binding signal": "0.286 ± 0.0765"}
{"sequence": "CGGCCG", "binding signal": "0.105 ± 0.0554"}
{"sequence": "GCCGGC", "binding signal": "0.112 ± 0.0697"}
{"sequence": "GCATGC", "binding signal": "0.437 ± 0.0507"}
{"sequence": "GCACCA", "binding signal": "0.451 ± 0.0674"}
{"sequence": "AGCGTG", "binding signal": "0.476 ± 0.0501"}
{"sequence": "GATGCC", "binding signal": "0.49 ± 0.0663"}
{"sequence": "CGTGGC", "binding signal": "0.24 ± 0.0653"}
{"sequence": "CGTGCC", "binding signal": "0.246 ± 0.0768"}
{"sequence": "CCCTGC", "binding signal": "0.323 ± 0.0875"}
{"sequence": "AGCGCT", "binding signal": "0.343 ± 0.109"}
{"sequence": "ATGCGG", "binding signal": "0.409 ± 0.0549"}
{"sequence": "CGACGC", "binding signal": "0.193 ± 0.0701"}
{"sequence": "TCGGCA", "binding signal": "0.351 ± 0.0637"}
{"sequence": "CGAGCG", "binding signal": "0.24 ± 0.0639"}
{"sequence": "CCCACG", "binding signal": "0.319 ± 0.0528"}
{"sequence": "CGGCCA", "binding signal": "0.19 ± 0.0619"}
{"sequence": "ACGCGA", "binding signal": "0.365 ± 0.0478"}
{"sequence": "CTGCGC", "binding signal": "0.173 ± 0.0775"}
{"sequence": "CCACGC", "binding signal": "0.248 ± 0.0561"}
{"sequence": "ACGCAG", "binding signal": "0.422 ± 0.0649"}
{"sequence": "ACGGCT", "binding signal": "0.399 ± 0.0636"}
{"sequence": "CGCTTC", "binding signal": "0.452 ± 0.0563"}
{"sequence": "CGGGGA", "binding signal": "0.347 ± 0.093"}
{"sequence": "CAGGCA", "binding signal": "0.477 ± 0.0613"}
{"sequence": "CGCAGC", "binding signal": "0.191 ± 0.0678"}
{"sequence": "ACTCGC", "binding signal": "0.463 ± 0.0712"}
{"sequence": "CGAGCA", "binding signal": "0.447 ± 0.0658"}
{"sequence": "ATTCTC", "binding signal": "1.41 ± 0.126"}
{"sequence": "CAGGGG", "binding signal": "0.417 ± 0.0612"}
{"sequence": "AGCACG", "binding signal": "0.468 ± 0.0696"}
{"sequence": "ATGCCC", "binding signal": "0.475 ± 0.0568"}
{"sequence": "GACGAC", "binding signal": "0.474 ± 0.0702"}
{"sequence": "CATCGC", "binding signal": "0.45 ± 0.0668"}
{"sequence": "CGCGAA", "binding signal": "0.315 ± 0.0749"}
{"sequence": "ATACGA", "binding signal": "1.26 ± 0.0263"}
{"sequence": "GGTCGA", "binding signal": "0.48 ± 0.0759"}
